Among the data in PubChem BioAssay (NCATS) are Potency and outcome values, retold here.

Inconclusive results are not listed. Entries that show only a call come without a potency. Activity calls are given as the source filed them. The call rests on the fitted dose curve; in most records, active means well fitted inhibition curve with a large enough effect; inconclusive means small, poorly fitted or top-dose-only effect; inactive means flat fitted curve, though single readings scatter.

In this assay the test system is CRL-7250. In words: qHTS assay to identify novel small-molecules to repurpose for Merkel cell carcinoma treatment (AID 1296009). Further: nearly all actives have a fitted effect of over 60% in size. Conditions: MCC and control cell lines, CellTiter-Glo viability, 72 h; series mostly up to 92 µM. The method, boiled down:
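Cells were incubated with compound for 72 hr at 37 degree celsius before CellTiter-Glo addition. Luminescence was normalized with no-cell wells as full cytotoxicity and DMSO as baseline.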
For orientation: qHTS replaces the single test concentration by a dilution series.
For `CO[C@@H](Cc1ccc(OCCc2nc(-c3ccccc3)oc2C)c2ccsc12)C(=O)O`, the Potency entry is “inactive”.
As to `C[C@@H]1O[C@@H](O[C@H]2[C@H](OC(=O)[C@]34CCC(C)(C)C[C@H]3C3=CCC5[C@@]6(C)C[C@H](O)[C@H](O[C@@H]7O[C@H](C(=O)O)[C@@H](O)[C@H](O)[C@H]7O)[C@@](C)(CO)C6[C@H](O)C[C@@]5(C)[C@]3(C)C[C@H]4O)O[C@@H](CO)[C@@H]2O)[C@H](O)[C@H](O)[C@H]1O[C@@H]1OC[C@@H](O)[C@H](O[C@H]2OC[C@](O)(CO)[C@H]2O)[C@H]1O` (stereo partly specified), the outcome is “inactive [at 9.27 µM]”.
On to `O=C(NC1CCN(CC(F)(F)F)CC1)c1ccc(-c2cccc(F)c2)nc1`, for which the Potency entry was “inactive”.
On the same count and under the same terms, for `COc1c(CCC(=O)O)cccc1O[C@@H]1O[C@H](CO)[C@@H](O)[C@H](O)[C@H]1O` the value was “inactive”.
Consider `Cn1c(SCC(=O)N2CCC[C@H]2C(=O)Nc2ccccc2-c2ccccc2)nc2ccccc21`, for which the Potency result was “inactive”.
With `O=C(O[C@@H]1O[C@H](CO)[C@@H](O)[C@H](O)[C@H]1O)c1ccccc1`, the Potency result is “inactive”.
Turning to `Cc1ncc(Cl)cc1NCc1ccc(C(=O)NC(CC2CCCC2)C(=O)NC2CC2)s1` (stereo unspecified), the Potency result is “inactive”.
Still for that read-out and setting: the same measure for `CC(=O)OC[C@]12[C@H](OC(C)=O)[C@H](OC(=O)c3ccccc3)[C@@H]3[C@@H](OC(C)=O)[C@]1(OC3(C)C)[C@H](C)C[C@H](OC(C)=O)[C@@H]2OC(=O)c1ccccc1`: “inactive”.
On the same count and under the same terms, for `O=C(NCc1ccc(F)cc1)C(=O)c1c[nH]c2ccccc12` the value was “inactive”.
Turning to `C=C[C@@](C)(CCC=C(C)C)O[C@@H]1O[C@H](CO[C@@H]2OC[C@H](O)[C@H](O)[C@H]2O)[C@@H](O)[C@H](O)[C@H]1O`, the Potency result was “inactive”.
On the same count and under the same terms, the same measure for `CC1CCC2(C(=O)O)CCC3(C)C(=CCC4C5(C)CCC(OC(=O)/C=C/c6ccccc6)C(C)(C)C5CCC43C)C2C1C` (stereo unspecified): “inactive”.
Still for that read-out and setting: for `CC(=O)/C=C/C1C(C)CC(O[C@@H]2O[C@H](CO)[C@@H](O)[C@H](O)[C@H]2O)CC1(C)C` (stereo partly specified) the value was “inactive”.
The same measure, in the same setting: for `O=C(Nc1ccn[nH]1)c1c(F)cccc1F` the value was “inactive”; for `CC1(C)CC2C(O)C3=C(CC(C)(O)C2C1)C(=O)OC3` (stereo unspecified), “inactive”; for `O=C(O)c1ccc(OC2OC(CO)C(O)C(O)C2O)cc1` (stereo unspecified), “inactive”.
Take `COc1cc(C(CO)C(OC2OC(CO)C(O)C(O)C2O)c2ccc(O)c(OC)c2)ccc1O` (stereo unspecified): the Potency result is “inactive”.
Still for that read-out and setting: the same measure for `COc1c2c(c(C)c3c1C(=O)OC3)O[C@@]1(C)CC(O)C(C(C)(C)O)[C@](C)(CCC(=O)O)[C@H]1C2` (stereo partly specified): “inactive”; for `CC1(C)CC[C@]2(C(=O)O)CC[C@]3(C)C(=CCC4[C@@]5(C)C[C@@H](O)[C@H](O)[C@](C)(CO)C5CC[C@]43C)[C@@H]2[C@@H]1O` (stereo partly specified): “inactive”.
Consider `CC(=O)OCC1(O)CCC2C(COC3OC(CO)C(O)C(O)C3OC(=O)/C=C/c3ccc(O)cc3)=COC(OC(=O)CC(C)C)C21` (stereo unspecified), for which the Potency result is “inactive”.
In the case of `CC(C)(C)C1CCN(C(=O)n2ncc(C(O)(c3ccccc3)c3ccccc3)n2)CC1`, the Potency entry was “inactive”.
As to `CCC(CC)C(=O)Nc1sc2c(c1C#N)CCC(C(C)(C)CC)C2` (stereo unspecified), the Potency result is “inactive”.
As for `CC/C=C\[C@H](O)[C@H](O)C1=C(C)C(=O)[C@]2(O1)C(=O)N[C@@](O)(C(=O)c1ccccc1)[C@@H]2O`, the Potency result is “inactive”.
The same measure, in the same setting: the same measure for `CC(=O)OC1C(OC(=O)c2ccccc2)C2C(C)(C)CCC(OC(C)=O)C2(C)C23CCC(C)(C2)C(=O)CC13` (stereo unspecified): “inactive”; for `COc1ccc(C2Oc3c(OC)cc(CCCO)cc3C2COC2OC(CO)C(O)C(O)C2O)cc1OC` (stereo unspecified): “inactive”.
The same measure, in the same setting: the same measure for `CCCCC(=O)N1c2ccccc2NC2=C(C(=O)CCC2)C1c1ccccc1Cl` (stereo unspecified): “inactive”.
The same measure, in the same setting: for `O=S(=O)(c1ccccc1)N(CC(F)(F)F)c1ccc(C(O)(C(F)(F)F)C(F)(F)F)cc1` the value was “inactive”.
